# PubChem BioAssay (NCI)
# Compounds without any hit were thinned out: in the full panel of roughly 79,000, 15% have a hit. Values without a mark were called inactive. Active and inactive are the calls of the source. No stated cut-off is given here; in the data, active means growth inhibition above about 70%; inactive means the rest.
# What was measured:
# [1] = NCI Yeast Anticancer Drug Screen. Data for the rad50 strain (AID 155);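 further: 0% = growth of vehicle-only cultures of the same strain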; conditions: S. cerevisiae rad50 strain growth inhibition; at 50.0 µM; hits give high values
# Summary of the method: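 Yeast carrying a defined DNA repair defect were exposed to test compounds, and growth was compared with vehicle-treated controls to give percent inhibition.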
# [2] = NCI Yeast Anticancer Drug Screen. Data for the mec2-1 strain (AID 157); conditions: S. cerevisiae mec2-1 strain, at 50.0 µM, hits give high values
# Summary of the method: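 Cells of the genetically defined mec2-1 yeast strain are incubated with test compound. Inhibition of growth is calculated against vehicle-treated controls.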
# [3] = NCI Yeast Anticancer Drug Screen. Data for the sgs1 mgt1 strain (AID 161);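 further: 0% = growth of cultures given vehicle only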; conditions: S. cerevisiae sgs1 mgt1 strain, at 50.0 µM, hits give high values
# Summary of the method: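 Mutant yeast exposed to compound; growth scored against vehicle-only wells.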
# [4] = NCI Yeast Anticancer Drug Screen. Data for the cln2 rad14 strain (AID 165);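 further: 0% = growth equal to vehicle treated cultures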; conditions: S. cerevisiae cln2 rad14 strain, at 50.0 µM, hits give high values
# Summary of the method: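 The screen exposed genetically defined yeast (cln2 rad14) to test compounds and scored growth inhibition relative to vehicle-treated controls.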
# [5] = NCI Yeast Anticancer Drug Screen. Data for the bub3 strain (AID 167); conditions: S. cerevisiae bub3 mutant strain, at 50.0 µM, hits give high values
# Summary of the method: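 Compounds were applied to a genetically altered yeast strain carrying a cell-cycle control defect. Growth inhibition was scored against vehicle-treated controls.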
# [6] = NCI Yeast Anticancer Drug Screen. Data for the mlh1 rad18 strain (AID 175); conditions: S. cerevisiae mlh1 rad18 strain growth inhibition; at 50.0 µM; hits give high values
# Summary of the method: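 Compound-treated yeast growth, normalised to vehicle controls. Strain bears defined DNA repair mutations.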
SMILES,growth inhibition [1],growth inhibition [2],growth inhibition [3],growth inhibition [4] [%],growth inhibition [5],growth inhibition [6]
N#C/C=C\c1ccc(Cl)cc1,2.6%,-4.5%,-30.4%,-10.8,-11.8%,-3.05%
CC(C)=CCC/C(C)=C/CN,9.25%,-2.6%,20.4%,-17.6,9%,6.15%
CC(=O)n1nnc(CC#N)c1-c1ccccc1,20.4%,7.5%,2.65%,5.1,-23.2%,-15.3%
CN(C)[C@@H]1C(=O)C(C(=O)NCNC2CC(C)(C)N(O)C(C)(C)C2)=C(O)C2(O)C(=O)C3=C(O)c4c(O)cccc4[C@@](C)(O)C3CC12 (stereo partly specified),-1.2%,30.6%,2.55%,-37,-22.1%,24.6%
COc1ccc2cc3n(cc-2c1=O)CCc1cc2c(cc1-3)OCO2,-8.65%,-3.1%,5.65%,-14.4,-6.65%,1.45%
CCOC(=O)C(NC(=O)CC(C)C)(NC(C)C)C(F)(F)F (stereo unspecified),-8.45%,-2.25%,-9.4%,-8.1,-3.45%,-12.9%
CC(C(=O)O)/C(=C\c1ccccc1)C(=O)O (stereo unspecified),16.6%,7.25%,21.6%,-17.5,12.6%,11.4%
CCC(=O)C12OC3OC(C)(C)OC3C1OC(C)(C)O2 (stereo unspecified),0.25%,0.75%,-15.2%,25.1,-1.9%,4.7%
CC(=O)NCC1(c2ccccc2)CCN(CC2COc3ccccc3O2)CC1 (stereo unspecified),-15.3%,-16.4%,-15.2%,16,17.1%,9.45%
COc1ccc(CCN2CN=C(Sc3ccc([N+](=O)[O-])cc3Cl)NC2)cc1OC,11%,-11.2%,7.55%,10,21.9%,11.1%
CN(C)CCOC(=O)C(O)C1CCCCC1 (stereo unspecified),-14.3%,12.8%,5.5%,18.4,15.2%,-19.9%
CCOC(=N)Cc1ccccc1,3.7%,21.1%,4.6%,-10.8,23.4%,-27.9%
[O-][n+]1c(/C=C/c2cccc3ccccc23)cccc1/C=C/c1cccc2ccccc12,-8.6%,1%,42.8%,6.55,29.4%,40.8%
COc1cc(C2c3cc4c(cc3OC(NNC(N)=S)C2C)OCO4)cc(OC)c1OC (stereo unspecified),-4%,-17.4%,2.5%,-0.2,6.95%,-9.9%
COc1ccc2c(c1)C1CCCCC1SCC2=O (stereo unspecified),1%,7.4%,-1.9%,-10.9,15.8%,-15.3%
C1CCC(C2CCCC[N-]2)[N-]C1.C1CCC(C2CCCC[N-]2)[N-]C1.[Cl][Ru][Cl] (stereo unspecified),47%,8.55%,29.1%,6.8,-0.75%,18.9%
CC(=O)NCCCCN(CCCNC(C)=O)C(=O)CNS(=O)(=O)c1cccc2c(N(C)C)cccc12,-11.2%,-17.1%,16.2%,2,17.6%,-8.65%
CCOC(=O)NC(=S)Nc1cn(C)cc1[N+](=O)[O-],3.2%,-5.9%,8.8%,1.9,3.65%,11.7%
CC(C)OC(=O)NCc1cccs1,-10.1%,-2.6%,6.7%,-92.8,1.7%,-11.1%
O=[N+]([O-])c1ccccc1-c1ccccc1[N+](=O)[O-],24.7%,16.3%,33.8%,10,-24.4%,-10.8%
ON1c2ccccc2-c2ccccc2C1(c1ccccc1)c1ccccc1,95.8% (active),96.6% (active),78.7% (active),69.8,71.5% (active),97.3% (active)

SMILES,growth inhibition [1],growth inhibition [2],growth inhibition [3],growth inhibition [4] [%],growth inhibition [5],growth inhibition [6]
ClC(Cl)C1OCCOCCO1,-16.1%,-9.65%,-9.9%,-57.8,-0.35%,-5.8%
O=C1C2C3CCC(C3)C2C(=O)N1CCO (stereo unspecified),3.35%,6%,7.15%,4.85,17.9%,-2.45%
CCCCCCCCCCCCCCCC1=NN(c2ccccc2)C(=O)C1N=Nc1ccccc1 (stereo unspecified),8.2%,-8.95%,-0.75%,-10.2,-3.3%,2.05%
Nc1cc(=O)n(-c2ccccc2)nc1Cl,2.05%,4.4%,-2.25%,-18.6,3.1%,0.2%
O=C1OCC(O)=C1C(c1ccc(Cl)cc1)c1cc2c(cc1O)OCO2 (stereo unspecified),-19.9%,-16.7%,-28.1%,-16.3,0.05%,-37.5%
O=C(NNC(=O)c1ccc2ccccc2n1)c1ccc2ccccc2n1,5.2%,2.45%,12.3%,9.8,0.2%,16.6%
COc1cccc2c(SCC(=O)Nc3ccccc3-c3ccccc3NC(=O)CSc3c4ccccc4nc4c(OC)cccc34)c3ccccc3nc12,-2.4%,3.35%,-15.8%,-36,-2%,-28.8%
CC(C)CC1=C(C(=O)c2ccoc2)CC(C)C1 (stereo unspecified),6.55%,-7.6%,-18.9%,12.1,25.9%,-7.1%
O=C1C=C(CCC2=CC(=O)c3ccccc3C2=O)C(=O)c2ccccc21,4.65%,-23.5%,-26.9%,-10.9,-26.5%,-28.6%
O=C(COc1ccc(Cl)cc1)Nc1ccc(S(=O)(=O)O)c2ccccc12,9%,0.6%,-12.4%,-5,1.65%,13.4%
CC(=O)CC(C)(C)NC(=S)Nc1ccc(C)cc1,22.6%,46.1%,15.3%,-10.7,99.2% (active),42.3%
O=C(Nc1nc(=S)[nH][nH]1)C(=O)C(C(=O)c1ccc2ccccc2c1)C1OC(=O)c2ccccc21 (stereo unspecified),28.6%,23.3%,-6.5%,-14.3,3.75%,28.8%
Cc1cc(NC(=O)NC(=O)c2ccccc2NC(=O)CN(C)C)ccc1Oc1ncc(Br)cn1,-10.3%,-28.9%,0.5%,-6.2,-21%,-26.7%
COc1cc(C2=N/C(=C\c3ccc(Cl)c(Cl)c3)C(=O)O2)cc(OC)c1OC,-26.2%,-14.8%,24.6%,-28.7,-4.4%,3.95%
C[n+]1cc(-c2ccccc2)cc2ccccc21,-1.4%,17.9%,-0.3%,-17.6,4.5%,-14.5%
CC(C)Oc1ccc(C(N)=S)c2ccccc12,-0.55%,4.75%,-0.85%,-29.1,-1%,14.1%
O/N=C(/CN1CCOCC1)c1ccccc1,-7.25%,7.9%,-0.25%,-20.9,8.4%,0%
CC(=O)[C@H]1CC[C@H]2[C@@H]3CC=C4N(CCO)C(=O)CC[C@]4(C)[C@H]3CC[C@]12C,-18.9%,-1.4%,14.8%,-28.1,25.9%,13.3%
COc1ccc(-c2c3c(n(C4OC(COC(C)=O)C(OC(C)=O)C(OC(C)=O)C4OC(C)=O)c(=S)c2C#N)CC(C)(C)CC3=O)cc1 (stereo unspecified),-2.05%,-0.8%,10.8%,-9.35,-0.05%,8.9%
O=C1N(c2ccccc2)C(=O)C2(SC=NN2Cc2ccccc2)N1c1ccccc1 (stereo unspecified),-7%,2%,-18.6%,8.2,11.8%,10.7%
